The full ranking holds about 16,000 sequences; the median of “e-score” is about -0.044, and the highest 2% start at about 0.38. This excerpt belongs to a sample that is enriched for the highest values.
Target: T1, GST-NbGlk1(82-244) (Nicotiana benthamiana)
T1 chain: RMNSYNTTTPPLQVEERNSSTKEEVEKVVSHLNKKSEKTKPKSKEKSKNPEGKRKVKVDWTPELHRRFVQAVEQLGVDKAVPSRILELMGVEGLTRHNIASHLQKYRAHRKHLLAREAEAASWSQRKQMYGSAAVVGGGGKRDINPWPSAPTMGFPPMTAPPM
Assay: protein-binding microarray; NbGlk1 is a Golden2-like transcription factor of Nicotiana benthamiana; high values mean tight binding
Settings: protein: recombinant; tags: GST (pTH6838); dsDNA, one strand shown

AATATTTA and AACAAGAT are within error of each other in binding signal: 0.216 ± 0.021 E-score for the first, 0.228 ± 0.0325 E-score for the second.

Compared with ATAGAATC, AGAGAAAT is lower in binding signal: 0.397 ± 0.032 E-score for the first, 0.241 ± 0.00888 E-score for the second.

Compared with ACAGAATC, AGAGAATA is lower in binding signal: 0.45398 ± 0.00026 E-score for the first, 0.243 ± 0.0561 E-score for the second.

Going from AGAGAATC to ATAGAGAA, the binding signal falls from 0.4789 ± 0.00191 E-score to 0.231 ± 0.0678 E-score.

Compared with ATAGAAAT, AGCGAATC is higher in binding signal: 0.249 ± 0.0207 E-score for the first, 0.4592 ± 0.00447 E-score for the second.

First: ACAGAATA
Second: ACCGAATC
The binding signal of the first is lower: 0.257 ± 0.0299 E-score for the first, 0.363 ± 0.0171 E-score for the second.

AACGAATC and ATCGAATC are within error of each other in binding signal: 0.367 ± 0.0566 E-score for the first, 0.354 ± 0.00608 E-score for the second.

Going from ATCTGATG to AAATATAT, the binding signal rises from 0.241 ± 0.0502 E-score to 0.326 ± 0.0239 E-score.

AAATATGC and AATCGCAA are within error of each other in binding signal: 0.234 ± 0.0807 E-score for the first, 0.359 ± 0.0518 E-score for the second.

ATCAGAAA and ATCGCGTG are within error of each other in binding signal: 0.272 ± 0.108 E-score for the first, 0.304 ± 0.0178 E-score for the second.

AAGCATAT and AGTATCAG are within error of each other in binding signal: 0.213 ± 0.0284 E-score for the first, 0.272 ± 0.0918 E-score for the second.

Going from AATCGGTA to AATCTGTA, the binding signal rises from 0.257 ± 0.0795 E-score to 0.414 ± 0.00915 E-score.

Going from AATCTGAA to ATTCTGTA, the binding signal falls from 0.444 ± 0.0239 E-score to 0.271 ± 0.104 E-score.

AATGATTC and AATTTATA are within error of each other in binding signal: 0.22 ± 0.0193 E-score for the first, 0.264 ± 0.104 E-score for the second.

ATTGCACG and AGGGGAAT are within error of each other in binding signal: 0.251 ± 0.046 E-score for the first, 0.32 ± 0.0496 E-score for the second.

ACCGAAAT and ATCGAAAT are within error of each other in binding signal: 0.338 ± 0.0315 E-score for the first, 0.387 ± 0.0408 E-score for the second.

Compared with AGCGAAAT, AGGGCAAT is lower in binding signal: 0.343 ± 0.064 E-score for the first, 0.201 ± 0.0755 E-score for the second.

Compared with ACGGAAAT, ACGGAATC is higher in binding signal: 0.345 ± 0.0654 E-score for the first, 0.453 ± 0.0108 E-score for the second.

AAGGAATC and AGGGGATC are within error of each other in binding signal: 0.396 ± 0.0666 E-score for the first, 0.316 ± 0.0502 E-score for the second.

Compared with ATGGAATC, AGGGAATC is higher in binding signal: 0.385 ± 0.0354 E-score for the first, 0.477 ± 0.0128 E-score for the second.

AAGGAAAT and ATGGAAAT are within error of each other in binding signal: 0.3484 ± 0.000416 E-score for the first, 0.335 ± 0.0407 E-score for the second.

Going from ACGGAATA to AGGGATTC, the binding signal rises from 0.264 ± 0.0173 E-score to 0.359 ± 0.0107 E-score.

Compared with AAGGATTC, ATGGATAC is lower in binding signal: 0.3738 ± 0.00237 E-score for the first, 0.25 ± 0.0455 E-score for the second.

ATCTCAAT and ATTAGATA are within error of each other in binding signal: 0.245 ± 0.0732 E-score for the first, 0.304 ± 0.0251 E-score for the second.

ATCCGCTG and AATCGCAC are within error of each other in binding signal: 0.261 ± 0.0225 E-score for the first, 0.296 ± 0.0196 E-score for the second.

AAAGTGAT and AGGCAGAT are within error of each other in binding signal: 0.217 ± 0.169 E-score for the first, 0.213 ± 0.0549 E-score for the second.

AATAGAAT and AAAAATAA are within error of each other in binding signal: 0.2556 ± 0.00204 E-score for the first, 0.229 ± 0.0366 E-score for the second.

First: ATTTATAA
Second: ATATTGCG
The binding signal of the first is lower: 0.229 ± 0.0487 E-score for the first, 0.328 ± 0.0285 E-score for the second.

First: AGATTGCC
Second: ATCTTGCC
The binding signal of the first is higher: 0.4477 ± 0.0014 E-score for the first, 0.261 ± 0.0186 E-score for the second.

First: AAATTGCG
Second: AGATTGCT
The binding signal of the first is lower: 0.262 ± 0.0556 E-score for the first, 0.426 ± 0.00629 E-score for the second.

ATATTGCC and ATTTTGCA are within error of each other in binding signal: 0.249 ± 0.0822 E-score for the first, 0.238 ± 0.0203 E-score for the second.

Going from ATATTGAT to AGATTGCA, the binding signal rises from 0.248 ± 0.0795 E-score to 0.4641 ± 0.00231 E-score.

AGATAGAT and ATATTGCA are within error of each other in binding signal: 0.267 ± 0.0623 E-score for the first, 0.225 ± 0.111 E-score for the second.

Compared with AGATTGCG, AACAATCC is lower in binding signal: 0.4943 ± 0.000727 E-score for the first, 0.244 ± 0.0442 E-score for the second.

ATTATTAA and ACATATCA are within error of each other in binding signal: 0.205 ± 0.0755 E-score for the first, 0.216 ± 0.0561 E-score for the second.

ATTCAGGA and ATCACATA are within error of each other in binding signal: 0.206 ± 0.0808 E-score for the first, 0.212 ± 0.0312 E-score for the second.

AAATTTAT and AAGCGAAT are within error of each other in binding signal: 0.22 ± 0.0544 E-score for the first, 0.291 ± 0.0479 E-score for the second.

Going from AAATTCGA to AGATTCGA, the binding signal rises from 0.219 ± 0.058 E-score to 0.389 ± 0.00837 E-score.

First: AAATTCGC
Second: AGATTCGC
The binding signal of the first is lower: 0.284 ± 0.0251 E-score for the first, 0.482 ± 0.00816 E-score for the second.

Compared with AGATTCGG, AAATTCGG is lower in binding signal: 0.413 ± 0.00846 E-score for the first, 0.227 ± 0.0723 E-score for the second.

ATATTCGA and ATATTCGC are within error of each other in binding signal: 0.293 ± 0.0238 E-score for the first, 0.321 ± 0.0229 E-score for the second.

ATATTCGG and ATTTTTCA are within error of each other in binding signal: 0.228 ± 0.0147 E-score for the first, 0.253 ± 0.137 E-score for the second.

Compared with ATCGGAGA, ATCTTGTA is higher in binding signal: 0.249 ± 0.0227 E-score for the first, 0.28 ± 0.00362 E-score for the second.

— PMC5836133, “The intracellular immune receptor Rx1 regulates the DNA-binding activity of a Golden2-like transcription factor”
